Compounds with a hit are over-represented: about 10% of the library has one in this group of screens.
HEK293 tox = Cytotoxic Profiling in HEK 293 Cell Line of Diverse Libraries Using Quantitative High-Throughput Screening; HEK 293 viability, ATP luminescence (CellTiter-Glo), 48-72 h; Potency, µM (series often up to 115 µM), without a hit: top-dose activity change, negative = cytotoxicity, usual class: inhibitors; actives 6.6% (n = 94,000); also: % is scaled to controls: 0 for no effect and ±100 for the full control effect; nearly all actives have a fitted effect of over 60% in size
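Cytotoxicity was scored by loss of ATP-coupled luminescence (CellTiter-Glo) in HEK 293 cells. Compound treatment ran 48 or 72 hr at 37 degree Celsius, 5% CO2, 95% humidity.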
hNpr1 antagonist = Natriuretic polypeptide receptor (hNpr1) antagonism - Primary qHTS. Potency, µM (doses to about 46.3 µM), without a hit: at the highest dose activity change, negative = inhibition, most hits filed as inhibitors. HEK293 hNpr1 GloSensor cGMP, ANP-stimulated luminescence. actives 1.6% (n = 76,000). Atrial natriuretic peptide receptor 1 (Homo sapiens), P16066; calls by dose curve; also: % is scaled to controls: 0 for no effect and ±100 for the full control effect; nearly all actives have a fitted effect of over 60% in size
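Compound pre-incubated 30 min at room temperature on GloSensor-loaded HEK293 cells stably carrying hNpr1 and the pGS-40F cGMP biosensor. Stimulation uses hNppA at 0.1 nM final; luminescence is taken at baseline and 20 min post-agonist.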
FLuc inh-1 = Firefly luciferase inhibition profiling of diverse chemical library using quantitative high-throughput screening. purified P. pyralis luciferase, luminescence, biochemical. Potency, µM (top dose mostly 115 µM), usual class: inhibitors. actives 2.5% (n = 76,000); also: % is scaled to controls: 0 for no effect and ±100 for the full control effect; nearly all actives have a fitted effect of over 65% in size
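Purified 10nM P. pyralis luciferase with 10uM D-luciferin and 10uM ATP in 50mM Tris acetate pH 7.5, 10mM Mg acetate, 0.01% Tween-20, 0.05% BSA. qHTS titration; luminescence read by CCD imager.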
GPT2 inhibitor = Primary qHTS assay for inhibitors of Glutamate pyruvate transaminase 2 (GPT2). actives 0.25% (n = 100,000). AID 1671188, 2021. Alanine aminotransferase 2 (Homo sapiens), Q8TD30. Potency, µM (titrated, usually from 57.7 µM), for inactives: at the highest dose activity change, negative = inhibition, hits mostly inhibitors. Recombinant GPT2, coupled pyruvate oxidase/HRP Amplex Red fluorescence; also: % is scaled to controls: 0 for no effect and ±100 for the full control effect; nearly all actives have a fitted effect of over 60% in size
Target sequence (Q8TD30 whole entry, looked up): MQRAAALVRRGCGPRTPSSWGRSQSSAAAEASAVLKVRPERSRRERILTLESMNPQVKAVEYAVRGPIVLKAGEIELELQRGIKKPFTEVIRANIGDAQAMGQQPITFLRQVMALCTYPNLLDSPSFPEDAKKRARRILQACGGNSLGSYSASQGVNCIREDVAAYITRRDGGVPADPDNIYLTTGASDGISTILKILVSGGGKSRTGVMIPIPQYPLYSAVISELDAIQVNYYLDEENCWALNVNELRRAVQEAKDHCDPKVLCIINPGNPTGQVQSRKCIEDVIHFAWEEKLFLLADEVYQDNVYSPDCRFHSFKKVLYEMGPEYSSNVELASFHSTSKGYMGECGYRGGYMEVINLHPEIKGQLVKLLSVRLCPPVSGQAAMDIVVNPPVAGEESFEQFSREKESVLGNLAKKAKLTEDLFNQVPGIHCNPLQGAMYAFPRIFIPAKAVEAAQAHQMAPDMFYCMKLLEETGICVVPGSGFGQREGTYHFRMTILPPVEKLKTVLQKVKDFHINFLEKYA
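Recombinant GPT2 (10ng/uL) with 250uM a-KG and 2mM L-alanine, 30 min at room temperature, in HEPES pH 7.5 buffer. Pyruvate detected by pyruvate oxidase/HRP/Amplex Red fluorescence after 30 min in the dark; AOA (50uM) as positive control.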
3T3 cytotox = Cytotoxic Profiling in NIH 3T3 Cell Line of Diverse Libraries Using Quantitative High-Throughput Screening. NIH 3T3 viability, CellTiter-Glo ATP luminescence, 48-72 h. Potency, µM (doses to about 96.7 µM), without a hit: top-dose activity change, negative = cytotoxicity, hits mostly inhibitors. AID 1345082, 2018. actives 4.3% (n = 94,000); also: % is scaled to controls: 0 for no effect and ±100 for the full control effect; nearly all actives have a fitted effect of over 55% in size
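Cells were seeded at 400 per well, treated with pin-transferred compound, and kept 48 or 72 hr at 37 °C before CellTiter-Glo addition and luminescence imaging of cellular ATP.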
FLuc SDR no ATP = Firefly luciferase (FLuc-C-HiBiT) SDR gain of signal screen - without ATP; shares compounds with FLuc inh-1; Potency, µM (series often up to 32.7 µM), for the others: at the highest dose activation (signal gain), hits mostly activators; actives 7.8% (n = 1,300); AID 1963318, 2024; Purified FLuc-C-HiBiT, Nano-Glo HiBiT luminescence, no ATP; also: nearly all actives have a fitted effect of over 55% in size
FLuc SDR ATP = Firefly luciferase (FLuc-C-HiBiT) SDR gain of signal screen - plus ATP | shares compounds with FLuc inh-1 | purified FLuc-C-HiBiT + ATP, HiBiT complementation luminescence | Potency, µM (titrated, usually from 32.7 µM), inactives show at the highest dose activation (gain of signal), hits mostly activators | actives 8.7% (n = 1,300) | AID 1963319, 2024;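 also: signal reports ligand binding via conformational change of the enzyme rather than luciferase catalysis; % of control where 0% means no effect; nearly all actives have a fitted effect of over 55% in size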
FLuc inh-2 = Firefly luciferase (FLuc-C-HiBiT) enzymatic inhibition screen - Functional assay; actives 42% (n = 1,300); Potency, µM (doses to about 32.7 µM), inactives show at the top dose activity change, negative = inhibition, most hits filed as inhibitors; AID 1963320, 2024; purified FLuc-C-HiBiT enzyme, luciferin luminescence; shares compounds with FLuc inh-1; also: % is scaled to controls: 0 for no effect and ±100 for the full control effect; nearly all actives have a fitted effect of over 70% in size
* marks the source's active call; other numbers are inactive results; i = inactive; ? = inconclusive; . = no result shown; [ ] = dose if it differs, or a comment. Unless noted, calls follow the shape of the dose curve; as a rule, active = well fitted curve in the direction sought with a large enough effect; inconclusive = small, poorly fitted or top-dose-only effect, or another doubt; inactive = no such curve, though single readings can be large; an effect the other way counts as inactive or inconclusive. Potency is read from the fitted curve at half-maximal effect.

SMILES	HEK293 tox	hNpr1 antagonist	FLuc inh-1	GPT2 inhibitor	3T3 cytotox	FLuc SDR no ATP	FLuc SDR ATP	FLuc inh-2
O=C(NC1CCCN(c2cc(-c3ccc(F)cc3)[nH]n2)C1)c1ccccc1 (centres undefined)	?	-13.4%	?	-2.1%	?	.	.	.
COc1ccc(Cl)cc1-c1ccc2c(c1)C(=O)N1CCN(C(=O)c3ccc(N(C)C)cc3)C[C@@H]1C(=O)N2	?	-9.0%	i	-15.6%	?	.	.	.
Cc1ccc(C2Cn3cnc(C(=O)N4CCC(C(=O)NCc5ccco5)CC4)c3CO2)cc1 (centres undefined)	2.8%	-2.8%	14.1µM*	i	i	13.3%	?	?
Cc1ccc(-c2nnc(C3CN(C(=O)c4sc(C)nc4C)CC34CCOCC4)o2)cc1 (centres undefined)	-20.3%	-7.8%	i	?	-23.1%	12.4%	9.5%	0.3%
O=C1c2cnc(-c3ccsc3)nc2OCCN1c1ccccc1	?	-5.1%[70.6 µM]	7.08µM*	-9.0%[88.5 µM]	?	?	?	?
CCc1ccccc1NC(=O)c1cc2c(=O)[nH]c(C)cn2n1	-2.5%	-5.3%	12.6µM*	3.3%	i	16.7%	13.0%	?
Cc1nn(-c2ccccc2)c2c1C(C1CC1)N(C1CCN(C(=O)c3cccc(C(F)(F)F)c3)C1)C2=O (centres undefined)	-30.8%	.	.	.	-26.6%	.	.	.
COc1cccc(CC(=O)NCCn2ccn3nc(-c4ccc(C)cc4C)cc3c2=O)c1	?	-2.4%	11.2µM*	-11.5%	?	?	17.7%	?
CC(C)c1nc(-c2ccc(OC3CCN(C(=O)c4ccccc4F)C3)cc2)no1 (centres undefined)	?	.	.	-20.0%	?	.	.	.
O=C1CCc2cc(NC(=O)c3n[nH]c4ccccc34)ccc2N1	?	-26.2%	2.82µM*	-0.8%	?	?	?	3.13µM*
O=C(Nc1ccccc1C(=O)O)c1cccc(S(=O)(=O)N2CCCC2)c1	.	.	.	.	.	17.3%	12.7%	?
COC1CCOC2(CCN(C(=O)c3ccncc3)CC2)C1 (centres undefined)	-3.0%	-1.4%	i	3.7%	-5.2%	.	.	.
O=C(Cn1cccc1-c1nc(-c2ccc(F)cc2)no1)NCCc1ccccc1	?	-4.9%	i	i	i	.	.	.
COCC(C)Nc1ncnc2c1cnn2-c1cccc(Cl)c1 (centres undefined)	.	.	.	.	.	23.4%	16.5%	?
CCN(CC)C(=O)C1=C(C)N=C2SC=C(CC(=O)NCc3ccccc3)N2C1c1ccccc1F (centres undefined)	?	0.7%	i	i	-17.6%	.	.	.
CN(C)c1cccc(C(=O)Nc2ccc(-c3nc4ccccc4s3)cc2)c1	.	.	.	.	.	30.1%	?	?
Cc1cc(Cl)ccc1-n1ncc2c(N3CCCCC3)ncnc21	.	.	.	.	.	31.2%	?	4.42µM*

Screens deposited in PubChem by National Center for Advancing Translational Sciences (NCATS).
